Results published in ChEMBL document CHEMBL4888484, “Replenishing the malaria drug discovery pipeline: Screening and hit evaluation of the MMV Hit Generation Library 1 (HGL1) against asexual blood stage Plasmodium falciparum ,using a nano luciferase reporter read-out” (2022).
Screen size: about 4,800 compounds; about 410 (8.5%) showed an effect of 50% or more. Only a selection was taken, and strong results are over-represented in it overall.

What follows are compounds tested on Plasmodium falciparum (assay: Confirmatory screen in NF54 pLDH assay, in single point, at 2uM, 72h). Settings: timepoint 72 hour.
Format: functional, Erythrocyte
With `Cc1c(C(=O)NC2CC2)cc(-c2ccccc2)n1C` the “% Inhibition” value was 6%. With `CC(C)COc1ccc(/C(N)=N/O)cc1` the “% Inhibition” value was -20%. `COc1ccccc1C(=O)N1CCC([C@H](NC(=O)c2ccc3c(c2)OCO3)C(=O)NC(C)C)CC1` was tested, and the “% Inhibition” value was 10%. In the case of `O=C(NC1CCCCCC1)c1cn(CC2(O)CCN(Cc3ccccc3)CC2)nn1`, the “% Inhibition” value is reported as 15%. For `COc1ccc(C)c2sc(N(CCCn3ccnc3)C(=O)Cc3ccc(F)cc3)nc12`, the “% Inhibition” value was 85%. For `O=C(N[C@@H]1CN(Cc2ccccn2)CCC[C@H]1O)c1ccc(OCc2ccccc2)cc1`, the “% Inhibition” value was 42%. `C[C@H](Nc1ccc(N2CCOCC2)nc1)c1cccc(CO)c1` was tested, and the “% Inhibition” value was 11%. With `OCCNCc1c(Cl)cccc1Cl` the “% Inhibition” value was 4%. For `CCn1nc(C)c(CN(C)S(=O)(=O)c2ccc(N3CCCC3=O)cc2)c1C`, the “% Inhibition” value was -1%. With `C[C@H]1C[C@@H](O)CCN1C(=O)c1cccc2sc(C(F)(F)F)nc12` the “% Inhibition” value was 3%. `Cc1nn(C)cc1C(=O)N1CCN(c2nncc3ccccc23)CC1` was tested, and the “% Inhibition” value was -10%. With `CCC(=O)OC1(C#CCOc2ccc(OC)cc2)CCN(C)CC1` the “% Inhibition” value was 9%. In the case of `COc1ccc2cc3n(c2c1)C[C@](C(=O)NC1CCCCCC1)(c1ccccc1)N(Cc1ccccc1F)C3=O`, the “% Inhibition” value is reported as -26%. `N[C@H]1C[C@H](c2cc(NCCCc3cccnc3)nc(C3CC3)n2)C1` was tested, and the “% Inhibition” value was 77%. For `Cc1[nH]c2ccnn2c(=O)c1CC(=O)N1CC[C@H](C)c2cccc(O)c21`, the “% Inhibition” value was 2%. `O=C(NC[C@H]1CCCO1)c1cc(C(=O)C2CC2)c[nH]1` was tested, and the “% Inhibition” value was -8%. In the case of `COc1cccc(S(=O)(=O)N2CCC(OCCOCc3ccccc3)CC2)c1`, the “% Inhibition” value is reported as 10%. For `O=C(CNc1cc(F)c(F)cc1F)NC(=O)NCC(F)(F)F`, the “% Inhibition” value was -5%. In the case of `O=C(NC1CCCCC1)c1nn(-c2ccccc2)c(=O)c2ccccc12`, the “% Inhibition” value is reported as -12%. With `Cc1ccc(C(=O)N2C[C@@H]3C[C@H](NC(=O)c4cccnc4)[C@H]2C3)cc1F` the “% Inhibition” value was -1%. In the case of `COc1ccc2[nH]c3c(c2c1)CCN(C(=O)c1ccc(C)c(C)c1)[C@@H]3c1ccccc1OC`, the “% Inhibition” value is reported as 86%. In the case of `COC(=O)c1cccc(C#Cc2cccc(NC(=O)c3cnc(C)cn3)c2)c1`, the “% Inhibition” value is reported as -9%. With `COc1cccc(-c2cc(C(=O)Nc3ccc(F)c(Cl)c3)c3c(C)nn(C)c3n2)c1` the “% Inhibition” value was 4%. In the case of `Cc1nc(CC(=O)Nc2cc(C3CC3)nn2-c2ccccc2)cs1`, the “% Inhibition” value is reported as 8%. With `COc1ccc(-c2cc(C(=O)NC3CCN(C(C)C)CC3)c3ccccc3n2)cc1OC` the “% Inhibition” value was -18%. With `Nc1n[nH]c2c(Cl)c3nnc(-c4ccccc4)n3c(Cl)c12` the “% Inhibition” value was 13%. With `Cc1cnc(C2CCN(C(=O)[C@@H]3CNC(=O)O3)CC2)s1` the “% Inhibition” value was 2%. `O=C1C2CC=CCC2C(=O)N1CNc1ccc(Cl)cc1` (configuration not stated) was tested, and the “% Inhibition” value was -9%. In the case of `CCc1c(C)nn(S(=O)(=O)c2ccc3ccccc3c2)c1O`, the “% Inhibition” value is reported as -3%. For `O=C(COC(F)F)N1CCc2ccncc21`, the “% Inhibition” value was -8%. `Cc1ccc(S(=O)(=O)c2c(C)cc(-c3ccccc3)nc2N2CCOCC2)cc1` was tested, and the “% Inhibition” value was 12%. `O=C([C@H]1CCCN(C(=O)N2CCc3sccc3C2)C1)N1CCc2[nH]ncc2C1` was tested, and the “% Inhibition” value was -7%. In the case of `COC(=O)c1nc(NC(=O)C2(C)CCCC2)sc1C(C)C`, the “% Inhibition” value is reported as -9%. In the case of `CCOc1ccc(-c2cc(NC(=O)c3cc(-c4cccnc4)nc4ccccc34)on2)cc1OCC`, the “% Inhibition” value is reported as 98%. For `CC1(C)C(NCC(O)COc2ccc(F)c(F)c2)[C@@H]2CCC[C@@H]21` (some centres not stated), the “% Inhibition” value was 75%. In the case of `C[C@@H]1CN(CCN(C)C(=O)Nc2nc(C3CC3)cs2)C[C@H](C)O1`, the “% Inhibition” value is reported as 9%. In the case of `Cc1cc(N2CCn3c(nc4ccccc43)C2)ccc1NC(=O)C1CCCCC1`, the “% Inhibition” value is reported as 14%. For `COc1cccc(S(=O)(=O)N2CCCN(Cc3ccncc3)[C@H](c3ccccc3)CC(=O)NCC2)c1`, the “% Inhibition” value was 86%. With `O=C(Nc1cccc2cccnc12)c1ccccn1` the “% Inhibition” value was 87%. For `Cc1ccc(CNc2ccc(S(C)(=O)=O)cc2)c(=O)n1C`, the “% Inhibition” value was -9%. `Clc1cccc(-c2c[nH]c([C@@H]3COCCN3C3CCOCC3)n2)c1` was tested, and the “% Inhibition” value was -16%. With `Cc1ccc(NC(=O)Nc2c(C3=CCCCC3)c(C)nn2C)cc1C` the “% Inhibition” value was -13%. `COc1cccc(-n2c(C)cc(C(=O)N3CCNC(=O)CC3)c2C)c1` was tested, and the “% Inhibition” value was -5%. In the case of `COc1cccc(NC(=O)Nc2ccc3c(c2)NC(=O)C(C)(C)O3)c1`, the “% Inhibition” value is reported as -4%. In the case of `O=S(=O)(Cc1ccccc1)N1CCC2(CCCCC2)C1`, the “% Inhibition” value is reported as 6%. For `COc1cccc(-c2cc(C(=O)N3CCCN(C(=O)c4cc(-c5cccc(OC)c5)nc5ccccc45)CC3)c3ccccc3n2)c1`, the “% Inhibition” value was -26%. For `O=C1C[C@H](c2cccnc2)c2cnn(C3CCCC3)c2N1`, the “% Inhibition” value was 16%. `CCOc1c(CNCCN(C)C)cc(Br)cc1OC` was tested, and the “% Inhibition” value was 3%. `CCCC1(CNC(=O)Nc2nc(CS(C)(=O)=O)no2)CC1` was tested, and the “% Inhibition” value was 6%. With `CCOC(=O)NC(c1ccccc1F)C1CCCCC1=O` (configuration not stated) the “% Inhibition” value was 1%. With `CCOC(=O)c1ncn(C2CCN(C(=O)c3cccc(Cn4ccnc4)c3)CC2)c1N` the “% Inhibition” value was 5%. In the case of `Cc1cccn2cc(CN(C)[C@H](c3ccccn3)C3CC3)nc12`, the “% Inhibition” value is reported as 4%. With `Cc1ccc(C(=O)N2CC(n3cnnc3C)C2)cc1F` the “% Inhibition” value was -17%. In the case of `COC[C@H]1[C@H](NC(=O)c2ncc(F)cc2F)[C@H]2CCO[C@H]21`, the “% Inhibition” value is reported as -17%. For `O=S(=O)(NCc1ccc(C(F)(F)F)nc1N1CCC(C(F)(F)F)CC1)C(F)(F)F`, the “% Inhibition” value was 8%. For `Cc1ccc(C2=C[C@@H](c3ccc(Cl)cc3)n3nc(NC(=O)c4ccccc4)nc3N2)cc1`, the “% Inhibition” value was 90%. For `Cc1cc(NC(=O)[C@H](C)OC(=O)c2ccc3c(c2)OCC(=O)N3)on1`, the “% Inhibition” value was -19%. In the case of `CN1CCC(N2CCN(Cc3ccc4cc(O)ccc4c3)CC2)CC1`, the “% Inhibition” value is reported as 92%. In the case of `O=C(COc1ccc(Cl)cc1)N1CC(n2cnnc2C2CC2)C1`, the “% Inhibition” value is reported as -4%. For `O=C(Cn1c(=O)n(Cc2ccco2)c(=O)c2ccccc21)NC1CCCCC1`, the “% Inhibition” value was 10%. `Cc1ccc(S(=O)(=O)Cc2nc3cc(C)c(C)cc3[nH]c2=O)cc1` was tested, and the “% Inhibition” value was 2%. In the case of `CCOc1ccc(Nc2c3ccccc3nc3ccccc23)cc1`, the “% Inhibition” value is reported as 96%. For `COc1c2c(cc3c1[C@@H](C#CCOc1ccccc1)[N+](C)(C)CC3)OCO2`, the “% Inhibition” value was 68%. In the case of `Cc1nc(-c2ccc(N3CCC(NCCCn4ccnc4)CC3)cc2)cs1`, the “% Inhibition” value is reported as 23%. With `Cc1cccc(NC(=O)c2cc(C)nc3c2c(C)nn3-c2ccc(F)cc2)c1` the “% Inhibition” value was 0%. `CC(C)(C)NC(=O)C1CCN(C[C@@H]2CC=CCC2)CC1` was tested, and the “% Inhibition” value was 10%. In the case of `CN(C)CCNCc1ccc(Cl)c(Cl)c1`, the “% Inhibition” value is reported as -14%. In the case of `C=Cn1cc[n+](CC(=O)c2ccc(-c3ccccc3)cc2)c1`, the “% Inhibition” value is reported as 51%. In the case of `Cc1ccccc1CNC(=O)[C@H]1CCCN(c2nc3ccccc3[nH]c2=O)C1`, the “% Inhibition” value is reported as 13%. With `Cc1cccc(C(=O)Nc2nc3cc4sc(NC(=O)c5cccc(C)c5)nc4cc3s2)c1` the “% Inhibition” value was -8%. In the case of `CC[C@H]1CN2C=NC(N3CCN(C(=O)Cc4ccccc4)CC3)=CC2=N1`, the “% Inhibition” value is reported as 25%. In the case of `O=C(c1cc2nc(-c3ccc(Cl)c(Cl)c3)cc(C(F)(F)F)n2n1)N1CCN(c2ccccc2)CC1`, the “% Inhibition” value is reported as -7%. With `COc1ccc(CC(=O)N2CCN(c3cnn4cnnc4c3)CC2)cc1` the “% Inhibition” value was 6%. In the case of `C[C@@H](CNc1ncc(C(=O)N2CCOCC2)cc1Cl)c1nncn1C`, the “% Inhibition” value is reported as -9%. `O=C(N[C@@H](CN1CCCC1)c1ccccc1)N1CCC(c2ccn[nH]2)CC1` was tested, and the “% Inhibition” value was 43%. In the case of `O=C(C[C@H]1CCOC1)Nc1cc2ccc(Br)cn2n1`, the “% Inhibition” value is reported as 11%. In the case of `O=C(c1cccc(C(=O)N2CCN(C(c3ccccc3)c3ccccc3)CC2)c1)N1CCN(C(c2ccccc2)c2ccccc2)CC1`, the “% Inhibition” value is reported as 26%. For `O=C(O)c1cc(C=Cc2ccc3ncccc3c2)ncn1`, the “% Inhibition” value was 11%. In the case of `CC(C)c1ccc2ncnc(N[C@H]3CCc4[nH]cnc4C3)c2c1`, the “% Inhibition” value is reported as 101%. `COc1ccccc1NC(=O)c1cnn2c3c(cnc12)CCCCC3` was tested, and the “% Inhibition” value was 3%. With `O=C(Cc1ccc(N(Cc2cccc(F)c2)C(=O)c2cccc(F)c2)cc1)NCCN1CCCCC1` the “% Inhibition” value was 29%. With `CC(C)NC(=O)N1C[C@H]2CCCC(=O)N(Cc3cccc(F)c3)[C@H]2C1` the “% Inhibition” value was 8%. For `CC[C@@](C)(C(=O)NC1CCCC1)N(Cc1ccco1)C(=O)c1ccc2c(c1)OCO2`, the “% Inhibition” value was -9%. In the case of `Cc1nc(CN2C(=O)C(=O)c3cc(Br)ccc32)cs1`, the “% Inhibition” value is reported as 9%. In the case of `c1ccc(CNc2ncnc3c2cnn3-c2ccccn2)cc1`, the “% Inhibition” value is reported as 7%. `CCN1C(=O)c2ccccc2N2C(=O)CC[C@@]12C(=O)Nc1cccc(OC)c1` was tested, and the “% Inhibition” value was 96%. For `COc1ccc(F)cc1S(=O)(=O)N1CCc2noc(N)c2C1`, the “% Inhibition” value was 63%. `Cc1cc(C)c(C(=O)O)cc1NC(=O)c1oc(C2CC2)nc1C` was tested, and the “% Inhibition” value was -8%. In the case of `Cn1c(-c2ccc(Br)cc2)c[n+](CC(=O)c2ccc(Br)cc2)c1N`, the “% Inhibition” value is reported as -4%. `OCC#Cc1ncc(C(F)(F)F)cc1Cl` was tested, and the “% Inhibition” value was -19%. For `CCOC(=O)c1cnn(C)c1S(=O)(=O)N1CCCCC1`, the “% Inhibition” value was 2%. With `COc1ccc(C(=O)C[n+]2cc(-c3ccc(OC)cc3)n3c2CCCC3)cc1` the “% Inhibition” value was 65%. `CCc1nc(C(=O)N2C[C@@H]3CCCN(C(=O)c4coc(CC)n4)[C@@H]3C2)co1` was tested, and the “% Inhibition” value was 0%. With `O=S(=O)(c1ccccc1C(F)(F)F)N1CC[C@]2(CCN(c3cccnc3)C2)C1` the “% Inhibition” value was 10%. With `Cc1cc(Br)c2c(c1)C(O)(N1CCCC(C)C1)C(=O)N2` (configuration not stated) the “% Inhibition” value was 9%. `COc1cccc(-c2nn(-c3nc(-c4ccccc4)cc(C(F)(F)F)n3)c(-c3cccc(OC)c3)c2Cl)c1` was tested, and the “% Inhibition” value was 35%. For `COc1cc(NC(=O)N2CC(c3noc(-c4ccccc4)n3)C2)cc(OC)c1OC`, the “% Inhibition” value was 3%.
